# Experimental data: PubChem BioAssay AID990 (National Center for Advancing Translational Sciences (NCATS), 2007)
# Calls of active or inactive are those of the source.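 Rule for the calls: active = compound that made reporter-free parental cells show up as glowing objects under laser imaging, so likely a fluorescent false positive; inactive = the rest.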
# Test: Parental Cell Counter Screen Assay for Epigenetic Modulators
# Details: parental c127i cells, compound fluorescence imaging, 30 h
# From the text: NIH Molecular Libraries Screening Centers Network [MLSCN] NIH Chemical Genomics Center [NCGC] MLSCN Grant: 1 X01 MH079860-01 Assay Provider: Elisabeth D. Martinez, University of Texas SW Medical Center NCGC Assay Overview: This assay is a counter screen for the Locus Derepression (LDR) assay (PubChem AID 597). The LDR assay detects the derepression of a GFP reporter that is stably integrated in a region of the genome of murine c127i mammary cells that is presumably silenced. Compounds that cause derepression of the locus to express GFP are identified by enumerating GFP positive cells using a laser-scanning microplate cytometer. […] Compounds active in the parental c127i cells are likely fluorescent.
# NCGC Assay Protocol Summary: Two hundred and fifty cells in 5 uL per well were dispensed into black, clear-bottom 1536-well plates. Twenty-three nL compound was transferred to the assay plate and cells were incubated 30 hours at 37 C. Medium was removed, cells were washed two times with PBS, and fluorescent cells were enumerated as objects between the sizes of 20 to 120 um width and depth using a laser-scanning microplate imager (Acumen Explorer Ex3, TTP Labtech).
SMILES,outcome,Potency
c1cnn(-c2nc(N3CCOCC3)nc(N3CCOCC3)n2)c1,inactive,
Cc1cc(C)n(-c2nc(NC(C)C)nc(NC(C)C)n2)n1,inactive,
Oc1ccc(COCc2ccccc2)c2cccnc12,inactive,
COc1cccc(C(=O)NC(c2ccco2)c2cc(Cl)c3cccnc3c2O)c1 (configuration not stated),inactive,
CN1CCN(Cc2cc(Cl)c3cccnc3c2O)CC1,inactive,
Oc1c(C(Nc2ccccn2)c2ccco2)cc(Cl)c2cccnc12 (configuration not stated),inactive,
CCN(CC)c1ccc2cc(-c3nc4ccccc4[nH]3)c(=O)oc2c1,,410 nM [fluorescent] (active)
